An excerpt weighted towards active compounds, which were near 3.5% of everything screened.
14-3-3 Bad PPI – inhibitors of 14-3-3 zeta/Bad binding, primary screen, biochemical, TR-FRET, bovine 14-3-3 zeta; TR-FRET 14-3-3zeta/Dy647-pBad peptide displacement, 1 h; hit rate 0.71% among 220,000; inhibition, % at 21.7 µM;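 active means inhibition above about 70%, limit read from the data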;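 further: 0% = full 14-3-3 plus peptide FRET controls and 100% = background without 14-3-3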
eIF4E-4G inh – eIF4E–eIF4G protein interaction inhibitors, primary screen, biochemical, uHTS, TR-FRET, eIF4GI fragment. TR-FRET eIF4E-eIF4GI(517-606) binding, 2 h. AID 782, 2007. hit rate 0.37% among 220,000. inhibition, % at 21.7 µM;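 active means inhibition above about 30%, limit read from the data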;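 further: 0% = full FRET control wells and 100% = background wells lacking eIF4GI fragment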
Mcl1 Noxa PPI – Mcl-1/Noxa binding inhibitors, primary screen, biochemical, TR-FRET, 1536-well; inhibition, % at 21.7 µM; hit rate 1.5% among 220,000; TR-FRET Mcl-1/Noxa peptide binding, 2 h;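 active means compounds that cut the protein-peptide binding signal by more than 50% relative to plate controls in a single-dose test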;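 further: His-tagged Mcl-1 with rhodamine Noxa BH3 peptide and terbium anti-His antibody; 0% = Mcl-1 plus Noxa peptide wells and 100% = peptide-only wells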
Mcl1 Bid PPI – Mcl-1/Bid binding inhibitors, primary screen, biochemical, TR-FRET, 1536-well; Induced myeloid leukemia cell differentiation protein Mcl-1 (Homo sapiens), Q07820; TR-FRET Mcl-1/Bid-Dy647 peptide binding; inhibition, % at 21.7 µM; hit rate 0.97% among 220,000; AID 1021, 2008;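 active means compounds that cut the binding signal by more than half at the single screening dose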;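 further: His-tagged Mcl-1 with europium anti-His antibody binding Bid BH3 peptide; 0% = Mcl-1 plus peptide wells and 100% = peptide-only wells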
Mcl-1 Bim block – inhibitors of Bim peptide binding to Mcl-1, primary screen, biochemical, bead-based flow cytometry, multiplex; Induced myeloid leukemia cell differentiation protein Mcl-1 (Homo sapiens), Q07820; Bim peptide-Mcl-1 binding; inhibition, % at 10 µM; hit rate 0.1% among 190,000; AID 1009, 2008; in the data active means inhibition above about 40%;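 further: 0% = no compound tracer wells and 100% = peptide blocker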
Hck Nef HTS – inhibitors of Nef-activated human Hck kinase, primary screen, biochemical, Z-Lyte FRET, 384-well, Hck-YEEI | Recombinant Hck-YEEI plus Nef, Z-Lyte FRET kinase assay | inhibition, % at 20 µM | hit rate 0.68% among 220,000;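 active means Hck-Nef kinase inhibition above about 50%, limit read from the data; inactive means inhibition below that limit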;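 further: 0% = DMSO with Hck plus Nef and 100% = Hck alone without Nef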
Target sequence (P08631 whole entry, looked up): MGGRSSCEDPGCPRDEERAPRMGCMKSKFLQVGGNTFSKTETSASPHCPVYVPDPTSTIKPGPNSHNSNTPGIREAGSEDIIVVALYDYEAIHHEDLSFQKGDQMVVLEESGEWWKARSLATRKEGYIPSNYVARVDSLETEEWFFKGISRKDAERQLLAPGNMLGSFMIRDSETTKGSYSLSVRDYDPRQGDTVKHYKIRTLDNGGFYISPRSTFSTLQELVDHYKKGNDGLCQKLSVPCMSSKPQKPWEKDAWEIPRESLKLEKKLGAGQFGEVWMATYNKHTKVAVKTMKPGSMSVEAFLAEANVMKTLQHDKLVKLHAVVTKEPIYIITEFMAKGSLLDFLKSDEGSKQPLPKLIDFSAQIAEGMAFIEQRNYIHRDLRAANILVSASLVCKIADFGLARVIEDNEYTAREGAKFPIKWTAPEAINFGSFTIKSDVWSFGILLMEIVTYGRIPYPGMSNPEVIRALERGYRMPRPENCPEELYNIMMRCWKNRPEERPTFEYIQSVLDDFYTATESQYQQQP
Numbers without * were called inactive; x = no result given; [ ] = another dose, or the depositor's remark.

SMILES	14-3-3 Bad PPI	eIF4E-4G inh	Mcl1 Noxa PPI	Mcl1 Bid PPI	Mcl-1 Bim block	Hck Nef HTS
Cc1cc(=O)oc2cc(OCC(=O)N3CC(C)OC(C)C3)ccc12 (stereo unspecified)	6	-1	-5	8	-1	-5
O=c1c(-c2ccc(Cl)cc2)coc2c(CN3CCOCC3)c(O)ccc12	-1	7	14	-10	-1	3
Cc1ccc(-c2n[nH]c(=S)n2C)cc1Cl	1	2	53*	-39	-1	19
O=C(c1cnccn1)N1CCN(c2ccccc2F)CC1	20	0	-9	-28	57*	0
CCN1C(=O)N(C(C)=O)C2C1N(C(C)=O)C(=O)N2C(C)=O (stereo unspecified)	-8	3	-1	53*	-1	21
Cn1c2ccccc2c(=O)c2c(=O)n(-c3ccccc3)c(C3CCCCC3)nc21	0	13	19	-9	-3	7
Cc1ccccc1Nc1nc(N)nc(COC(=O)/C=C/c2ccco2)n1	-7	7	-21	-26	-2	17
O=C(c1cccc(S(=O)(=O)N2CCc3ccccc3C2)c1)N1CCN(c2ccc(O)cc2)CC1	-5	-4	57*	-46	-4	10
CCn1c(=O)c(C(C)=O)c(O)c2ccccc21	-8	5	19	-9	0	5
CCc1ccc2c(CN(CC)Cc3nc4ccccc4c(=O)[nH]3)cc(=O)oc2c1	-3	2	-1	90*	-1	1
COc1ccc2[nH]c(=O)c(CN(C3CCCCC3)C(c3nnnn3Cc3ccco3)C(C)C)cc2c1 (stereo unspecified)	-10	5	57*	-17	-10	5
O=C1c2ccccc2C(=O)N1/N=C/c1ccc(O)c(O)c1O	50	98*	100*	-93	x	-7
N#CCSc1nc2cc(C(=O)N3CCCC3)ccc2c(=O)n1Cc1ccccc1	11	9	19	18	15	0
CCOc1cc(/C=N/NC(=O)c2cc(C)n(-c3ccc(F)cc3)c2C)ccc1O	4	0	12	-34	x	0
Cc1sc2ncnc(OCC(=O)Nc3ccc4c(c3)OCCO4)c2c1C	-10	-8	-5	99*	1	3
CCN(CC)c1ncnc2c1cnn2Cc1ccc(Cl)cc1	-15	3	-1	8	-3	21
COc1ccc2nc(NC(=O)/C=C/c3ccc4c(c3)OCO4)sc2c1	49	13	0	51*	1	7
COCCSc1nnc(NC(=O)Cc2cccs2)s1	8	8	9	-1	-2	0
O=C(NCCc1ccc(Cl)cc1)C1CCC(=O)N1Cc1ccc(F)cc1 (stereo unspecified)	-5	-1	-7	-6	0	2
COc1ccc(/C=C2\SC(=S)N(CCCC(=O)NNC(=O)c3ccccc3O)C2=O)cc1	3	7	12	16	-3	28
CCOC(=O)c1c(NS(=O)(=O)c2ccc(Br)cc2)sc2c1CCC2	0	-3	51*	-17	-4	32
Cc1ccc(C(c2nnnn2C2CCCCC2)N2CCc3ccccc32)cc1 (stereo unspecified)	-11	-2	22	-35	0	0
CCOc1ccc(CCNC(=O)CCS(=O)(=O)c2ccc(OC)cc2)cc1OCC	-7	2	4	-4	2	27
CCOc1ccccc1OCCn1nnc2ccccc21	82*	9	-21	-4	0	4
Nc1nc(NC(=O)c2ccccc2)nn1-c1ccccc1	7	4	10	-5	0	2
SMILES	14-3-3 Bad PPI	eIF4E-4G inh	Mcl1 Noxa PPI	Mcl1 Bid PPI	Mcl-1 Bim block	Hck Nef HTS
Nc1cc(Oc2cccnc2)cc([N+](=O)[O-])c1	89*	4	4	-15	-37	-4
Cc1ccc(-c2csc(NC(=O)CSc3nc4ccccc4c(=O)n3CCCN(C)C)n2)cc1	68	31*	22	-3	0	28
COCCN(C(=O)CSc1ncc(C(F)(F)F)cc1Cl)c1c(N)n(Cc2ccccc2)c(=O)[nH]c1=O	-6	-3	14	-2	-4	18
O=C(O)CNS(=O)(=O)c1c(Cl)cccc1Cl	-9	-1	8	-14	x	19
O=C(/C=C/c1ccncc1)c1ccc(NC(=O)c2ccccc2F)cc1	68	10	-15	52*	8	7
CCSc1ccccc1C(=O)NCc1ccc(S(N)(=O)=O)cc1	0	-5	53*	-5	-3	4
Cc1ccccc1-c1nc(SCc2ccccn2)c2c(=O)n(C)c(=O)n(C)c2n1	33	7	-9	3	2	-3
CCOC(=O)c1c(N2C(=O)C=CC2=O)sc(C)c1C	3	6	54*	36	-4	-6
CCOc1cc(/C=C2/C(=N)N3OC(C)=CC3=NC2=O)ccc1OCCOc1ccccc1	-2	1	3	-21	-3	17
COc1ccc(C(CC(=O)N2CCOCC2)c2c(OC)cc(OC)c3c(-c4ccccc4)cc(=O)oc23)cc1 (stereo unspecified)	27	27	54*	-18	x	17
O=C(NCCc1csc(-c2cccnc2)n1)c1cccs1	2	-3	15	86*	-2	-2
Cc1ccc(CNC(=O)c2cc3c(=O)n4ccccc4nc3n(CC3CCCO3)c2=N)cc1 (stereo unspecified)	8	-2	12	-4	-4	39
CCN1CCN(CCOCCOc2ccccc2-c2ccccc2)CC1	71*	3	25	39	2	12
CC(C)C(=O)Nc1ccc(NC(=O)c2cccc(F)c2)cn1	76*	0	7	22	5	1
CCCCNCc1cc2ccccc2o1	4	-3	44	4	x	14
Cc1ccc(-n2ncc(-c3nn[nH]n3)c2N)cc1	1	-5	-1	-9	x	7
COc1ccc2nc(C)cc(SCC(=O)NNC(=O)COc3cccc4ccccc34)c2c1	57	13	1	52*	-1	3
